What all share (experiment): NCI-60 one-dose screen, 48 h (100 = growth as untreated, 0 = no growth, -100 = all killed)
One assay concerns NCI-H226 lung. The conditions noted are these: 10 µM.
The next assay deals with NCI-H322M lung. The conditions noted are these: 10 µM.
The next assay relates to HOP-62 NSCLC. The conditions noted are these: 10 µM.
A further assay has as its system NCI-H460 lung. The conditions noted are these: 10 µM.
The test system of a further assay is NCI-H522 lung. The conditions noted are these: 10 µM.
The subject of the next assay is COLO 205 colon. To be noted: 10 µM.
A further assay concerns DU-145 prostate. To be noted: 10 µM.
A further assay deals with K-562 leukemia. To be noted: 10 µM.
Another assay has as its system SF-539 CNS. To be noted: 10 µM.
Another assay concerns M14 melanoma. The conditions noted are these: 10 µM.
The subject of a further assay is HCT-15 colon. The conditions noted are these: 10 µM.
The next assay relates to HT29 colon. To be noted: 10 µM.
For a further assay, the system named is SNB-75 CNS. To be noted: 10 µM.
A further assay concerns SNB-19 CNS. To be noted: 10 µM.
The subject of the next assay is LOX IMVI melanoma. The conditions noted are these: 10 µM.
The test system of the next assay is MOLT-4 leukemia. To be noted: 10 µM.
Another assay deals with SR leukemia. To be noted: 10 µM.
The test system of the next assay is RPMI-8226 leukemia. To be noted: 10 µM.
The subject of another assay is SK-OV-3 ovarian. The conditions noted are these: 10 µM.
A further assay has as its system MDA-MB-468 breast. To be noted: 10 µM unless noted.

Compounds without any hit were thinned out: in the full panel of roughly 83,000, 20% have a hit.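 Interpretation: 100, growth as untreated; towards 0, rising growth inhibition; 0, no net growth; 0 to -100, cell death. Compounds scoring below 10 were considered active.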 A number with no mark means an inactive call. Activity calls are given as the source filed them.

As for `COc1cccc(C(=O)CSc2nc(-c3ccc(OCc4ccccc4)c(OC)c3)c(C#N)c(=O)[nH]2)c1`, the growth was 86.6% in the assay on NCI-H226 lung; 88.3% in the assay with NCI-H322M lung; 92.2% with HOP-62 NSCLC; 106% in the assay with NCI-H460 lung; 78.9% with NCI-H522 lung; 115% in the assay with COLO 205 colon. Moreover, the growth was 107% in the assay on DU-145 prostate; 90.6% in the assay on K-562 leukemia; 94.2% with SF-539 CNS; 99.5% in the assay with M14 melanoma; 92.8% with HCT-15 colon; 116% in the assay with HT29 colon. Also, the growth is 87.7% with SNB-75 CNS; 70.7% with SNB-19 CNS; 85.7% in the assay with LOX IMVI melanoma; 102% in the assay with MOLT-4 leukemia; 93.9% in the assay with SR leukemia; 102% in the assay with RPMI-8226 leukemia. Also, the growth is 94.5% with SK-OV-3 ovarian and 88.4% with MDA-MB-468 breast.

As to `CCn1c(SCC(=O)Nc2ccc(-c3nc4ccccc4[nH]3)cc2)nc2ccccc2c1=O`, the growth with NCI-H226 lung was -65.5% (active); with NCI-H322M lung, -68.3% (active); in the assay with HOP-62 NSCLC, -80.4% (active); with NCI-H460 lung, -56.2% (active); in the assay on NCI-H522 lung, -74.2% (active); with COLO 205 colon it was -72.7% (active). Moreover, the growth is -50.3% (active) in the assay with DU-145 prostate; -11.3% (active) in the assay on K-562 leukemia; -87.3% (active) in the assay on SF-539 CNS; -87.9% (active) in the assay with M14 melanoma; -50% (active) with HCT-15 colon; -64.9% (active) in the assay on HT29 colon. Also, the growth in the assay with SNB-75 CNS was -94.2% (active); with SNB-19 CNS, -63.5% (active); in the assay with LOX IMVI melanoma, -63% (active); in the assay with MOLT-4 leukemia, 3.3% (active); in the assay with SR leukemia it was -15.2% (active); in the assay with RPMI-8226 leukemia, -11.4% (active). Besides, the growth was -70.5% (active) in the assay on SK-OV-3 ovarian and -81% (active) in the assay with MDA-MB-468 breast.

As to `Cn1cc(-c2nc(N)nnc2-c2c[nH]c3ccccc23)c2cc(Br)cnc21`, the growth with NCI-H226 lung is 0.98% (active); with NCI-H322M lung, 37.2%; with HOP-62 NSCLC, 28.5%; with NCI-H460 lung, 4.09% (active); in the assay on NCI-H522 lung it was -36.5% (active); in the assay on COLO 205 colon, -75.9% (active). Moreover, the growth with DU-145 prostate is 20.6%; in the assay with K-562 leukemia, 9.47% (active); in the assay on SF-539 CNS, 8.25% (active); in the assay on M14 melanoma it was 8.68% (active); in the assay with HCT-15 colon, 10.2%; in the assay with HT29 colon it was -27.2% (active). The growth in the assay on SNB-75 CNS was 2.04% (active); in the assay with SNB-19 CNS, 44.9%; with LOX IMVI melanoma, 15.6%; with MOLT-4 leukemia it was 13.8%; in the assay on SR leukemia it was 8.01% (active); in the assay with RPMI-8226 leukemia, 13%. The growth in the assay on SK-OV-3 ovarian is 26.5%; with MDA-MB-468 breast it was -9.99% (active).
